# Reference: PubChem BioAssay (NCI)
# Several values for one entry are separate records, joined by “and”; a condition that tells them apart may be missing. Equal entries are not always repeated. Compounds without any hit were thinned out: in the full panel of roughly 83,000, 20% have a hit.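 For each line, cells grew in 96-well plates with the test compound present at a single concentration for 48 hours.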 Activity calls are given as the source filed them.
# Tested on: LOX IMVI melanoma
# Experiment: NCI-60 one-dose screen, 48 h (100 = growth as untreated, 0 = no growth, -100 = all killed)
# Conditions: 10 µM
# Description: Growth inhibition of the LOX IMVI human tumor cell line is measured as a screen for anti-cancer activity. Cells are grown in 96 well plates and exposed to the test compound for 48 hours. Compounds are tested at a single concentration, which is 10^-5 M for most compounds. The reported endpoint is percent growth (GI% or GIPRCNT), where numbers from 0 - 100% represent growth inhibition, and numbers from -100% - 0 represent cell death. For example, a value of 40 represents 60% growth inhibition. A value of 0 means no net growth occurred over the course of the experiment. A value of -40 indicates 40% of cells at the beginning of the experiment died by the end of the experiment. A value of -100 means all cells are dead at the end of the experiment.
# NCI-60 Human Tumor Cell Lines Screen was performed using the standard one-dose NCI protocol, which is described in more detail at https://dtp.cancer.gov/discovery_development/nci-60/default.htm.
# Compounds with GIPRCNT values below 10 were considered active. Activity score was based on GIPRCNT using the following formula: […]
# Score is 0 for GIPRCNT values of 100 or above, 50 for GIPRCNT values of 0, and 100 for GIPRCNT values of -100.
row,SMILES,growth
1,O=C(Nc1cccc(Br)c1)Oc1cccc2cccnc12,102% (inactive)

# Same assay, conditions: 10 µM unless noted
row,SMILES,growth
1,CCC(=O)Sc1ccccc1C(=O)Nc1ccc(Cl)cc1,42.2% (inactive)
2,CC1OC2CC(=O)OC2C2=C1C(=O)c1c(O)cccc1C2=O (stereo not given),-91.6% (active)
3,CN1c2ccccc2C(C)(C)C12C=Cc1cc(O)ccc1O2 (stereo not given),47.2% (inactive)
4,O=C(Nc1ccccc1)Oc1c(Cl)c(Cl)c(Cl)c(Cl)c1Cl,99% (inactive) and 93.1% (inactive)
5,C1=C(c2ccccc2)C(c2ccc(OCCN3CCCCC3)cc2)Oc2ccccc21 (stereo not given),-76.9% (active)
6,CC1SC(=S)N(c2ccc(Cl)cc2)C1=O (stereo not given),85.9% (inactive) and 90.2% (inactive)
7,CCCCCCC(C)c1ccccc1O (stereo not given) (tested in a mixture with another compound),95.8% (inactive)
8,O=C1OCc2cccc3cccc1c23,103% (inactive)
9,O=C1c2ccccc2C(=O)c2sc(Nc3cccc(Cl)c3)nc21,-69.1% (active)
10,O=C(Nc1ccccc1)c1cc(Cl)ccc1O,79.8% (inactive)
11,N#CSCc1ccc(CSC#N)c(Cl)c1,46.6% (inactive)
12,COC(=O)[C@@]12OC[C@]34[C@H]([C@@H](O)[C@@H]1O)[C@@]1(C)[C@H](O)C(=O)C=C(C)[C@@H]1C[C@H]3OC(=O)C(OC(C)=O)[C@@H]24 (stereo not given in full),-84.1% (active)
13,CC(=Nc1ccc(N(C)C)cc1)c1ccccc1,60.2% (inactive)
14,CN(C)c1ccc(N=Nc2cccc3ccccc23)cc1,96.3% (inactive)
15,CCCCCCCCCCCCCCCC[N+](C)(CCO)Cc1cnc[nH]1 (stereo not given),-79% (active)
16,CCOC(=O)/C(=C\c1ccc(-c2ccccc2)cc1)C(C)=O,98.4% (inactive)
17,CC(=O)ON=C1C=CC(=C(C#N)c2ccccc2)C=C1,5.8% (active)
18,CCOc1ccc(-c2nc3ccc(-c4nc5ccc(N6CCN(C)CC6)cc5[nH]4)cc3[nH]2)cc1,-88% (active)
19,COc1ccc2nc3cc(Cl)ccc3c(NCCNc3c4ccc(Cl)cc4nc4ccc(OC)cc34)c2c1,-84.9% (active)

row,SMILES,growth
1,CC(C)(C)CC(C)(C)c1ccc(OCCSC(=N)N)cc1,8.68% (active)
2,O=C(Nc1ccc(F)cc1)ON=C1CCCCC1,88.2% [100 µM] (inactive)
3,NC(=O)/C=C/C(=O)c1c(Cl)cccc1Cl,-43.5% (active)
4,NC(N)=N/N=C/c1ccc([N+](=O)[O-])o1,82.1% (inactive)
5,O=C(/C=C/c1cccc(Cl)c1)c1ccccc1,60.5% (inactive) and 20.8% (inactive)
6,COc1ccccc1/C=C\C(=O)c1ccccc1,28.6% (inactive)
7,CCOC(=O)/C=C/c1ccc([N+](=O)[O-])o1,-29.6% (active)
8,NC(=S)N/N=C/c1ccc(Cl)s1,101% (inactive)
9,C/C=C1\SC(=S)NC1=O,101% (inactive)
10,O=C(CC1(O)C(=O)Nc2c(Cl)ccc(Cl)c21)c1ccc(Cl)cc1Cl (stereo not given),100% (inactive)
11,Cc1ccnc(NC(c2ccccc2)c2ccc3cccnc3c2O)c1 (stereo not given),28.1% (inactive)
12,Nc1nc(N)c2c(ccc3c2ccn3Cc2cccc([N+](=O)[O-])c2)n1,-83.4% (active)
13,COc1cc(NS(C)(=O)=O)ccc1Nc1c2ccccc2nc2ccccc12,23.8% [2.5 µM] (inactive)
14,CN(C)C(=O)c1ccc(SC(=S)NCc2ccccc2)cc1,87.5% (inactive)
15,Oc1c(Cl)c2ccccc2c2ccccc12,98% (inactive)
16,CCC1OC(OC)C=CC1=O (stereo not given),103% (inactive)
17,O=C(/C=C/C=C/c1ccccc1)c1ccco1,64.8% (inactive)
18,Oc1c(Cl)cc(Cl)c2cccnc12,32.5% (inactive) and 39.4% (inactive)
19,Cc1cc(N)c2ccccc2[n+]1CCCCCCCCCC[n+]1c(C)cc(N)c2ccccc21,-73% (active) and 37.4% (inactive)

# Same assay, conditions: 100 µM
row,SMILES,growth
1,O=C(Nc1cccc(Br)c1)Oc1cccc2cccnc12,-3.16% (active)
